# Bioassay records from PubChem BioAssay.
# FEN1 inh: qHTS Assay for the Inhibitors of Human Flap endonuclease 1 (FEN1); P39748; Potency, µM (series often up to 114 µM), without a hit: at the highest dose activity change, negative = inhibition, hits mostly inhibitors; hit rate 0.35% among 390,000; Recombinant FEN1 flap cleavage, fluorescence, 15 min; AID 588795, 2011; further: on the % scale 0 is the no-effect control and ±100 the full control effect; nearly all actives have a fitted effect of over 65% in size
#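 FEN1 at 10 nM, compound pretreatment for 15 min (room temperature), 50 nM final substrate to initiate; endpoint reads at 0 and 15 min; DMSO-only plates used as vehicle background.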
# WRN inhibitor: qHTS for Inhibitors of WRN Helicase; Bifunctional 3'-5' exonuclease/ATP-dependent helicase WRN (Homo sapiens), Q14191; WRN helicase unwinding, fluorescent forked duplex, kinetic; Potency, µM (highest dose often 114 µM), for inactives: at the top dose activity change, negative = inhibition, actives largely listed as inhibitors; hit rate 0.46% among 360,000; AID 651768, 2012; further: on the % scale 0 is the no-effect control and ±100 the full control effect; nearly all actives have a fitted effect of over 55% in size
# Target sequence (Q14191 whole entry, looked up): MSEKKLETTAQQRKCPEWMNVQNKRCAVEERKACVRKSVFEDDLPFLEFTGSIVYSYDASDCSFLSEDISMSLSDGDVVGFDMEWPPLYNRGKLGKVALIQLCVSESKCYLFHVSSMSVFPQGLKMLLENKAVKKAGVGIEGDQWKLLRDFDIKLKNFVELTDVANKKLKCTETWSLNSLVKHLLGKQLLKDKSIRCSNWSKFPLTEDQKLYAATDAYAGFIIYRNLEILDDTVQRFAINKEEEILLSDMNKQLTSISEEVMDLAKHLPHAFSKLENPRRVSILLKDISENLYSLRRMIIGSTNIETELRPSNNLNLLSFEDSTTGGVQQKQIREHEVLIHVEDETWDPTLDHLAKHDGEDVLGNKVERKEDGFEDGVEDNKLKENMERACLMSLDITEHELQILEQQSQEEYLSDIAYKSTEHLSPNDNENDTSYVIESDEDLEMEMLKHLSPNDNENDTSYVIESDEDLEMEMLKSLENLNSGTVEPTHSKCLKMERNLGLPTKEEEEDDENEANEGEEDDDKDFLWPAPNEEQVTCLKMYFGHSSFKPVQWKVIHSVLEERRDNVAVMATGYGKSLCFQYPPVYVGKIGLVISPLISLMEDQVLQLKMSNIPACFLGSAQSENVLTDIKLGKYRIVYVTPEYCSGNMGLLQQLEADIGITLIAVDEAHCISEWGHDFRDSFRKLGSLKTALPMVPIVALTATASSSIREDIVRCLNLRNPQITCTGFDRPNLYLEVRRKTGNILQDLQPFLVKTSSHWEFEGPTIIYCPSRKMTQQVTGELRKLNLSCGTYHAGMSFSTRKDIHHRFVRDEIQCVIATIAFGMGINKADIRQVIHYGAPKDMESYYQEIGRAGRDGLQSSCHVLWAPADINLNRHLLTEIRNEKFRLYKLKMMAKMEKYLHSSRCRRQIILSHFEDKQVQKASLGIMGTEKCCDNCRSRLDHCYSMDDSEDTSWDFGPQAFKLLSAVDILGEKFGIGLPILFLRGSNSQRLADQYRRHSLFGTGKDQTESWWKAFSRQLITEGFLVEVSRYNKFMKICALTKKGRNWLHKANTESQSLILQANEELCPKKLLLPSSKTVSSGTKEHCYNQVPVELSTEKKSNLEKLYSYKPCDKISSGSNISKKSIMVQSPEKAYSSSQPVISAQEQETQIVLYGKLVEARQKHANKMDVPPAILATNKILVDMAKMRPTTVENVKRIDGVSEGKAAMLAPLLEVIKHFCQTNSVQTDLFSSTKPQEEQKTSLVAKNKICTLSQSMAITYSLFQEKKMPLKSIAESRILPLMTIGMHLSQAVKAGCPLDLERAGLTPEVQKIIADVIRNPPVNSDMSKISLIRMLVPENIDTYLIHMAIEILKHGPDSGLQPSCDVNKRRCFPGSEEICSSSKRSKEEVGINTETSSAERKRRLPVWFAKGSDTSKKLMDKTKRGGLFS
#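 Enzyme (20 nM final) and test compound sit together 15 min at room temperature before substrate addition. Substrate is a single-forked duplex oligonucleotide (100 nM) labelled with fluorophore and quencher, with 2 mM ATP; helicase unwinding raises red fluorescence, read kinetically.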
# L3MBTL1 inh-1: qHTS Assay for the Inhibitors of L3MBTL1; Lethal(3)malignant brain tumor-like protein 1 (Homo sapiens), Q9Y468; AlphaScreen L3MBTL1–H3K9me1 peptide binding; Potency, µM (doses to about 57.1 µM), for inactives: at the top dose activity, negative = inhibition, hits mostly inhibitors; hit rate 0.66% among 230,000; AID 485360, 2010; further: on the % scale 0 is the no-effect control and ±100 the full control effect; nearly all actives have a fitted effect of over 60% in size
#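 AlphaScreen assay: L3MBTL1 (50 nM final) was preincubated 30 min at room temperature with biotinylated H3(1-15)K9me1 peptide (75 nM final), then 30 min with library compounds; streptavidin donor and nickel chelate acceptor beads (10 ug/mL final) added, 30 min dark.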
# BLM helicase inh: qHTS Assay for Inhibitors of Bloom's syndrome helicase (BLM) | RecQ-like DNA helicase BLM (Homo sapiens), P54132 | recombinant BLM DNA unwinding, fluorescence dequenching | Potency, µM (doses to about 56.1 µM), inactives show top-dose activity change, negative = inhibition, actives largely listed as inhibitors | hit rate 0.2% among 350,000;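 further: plate controls were vehicle for no effect and no enzyme for full effect; nearly all actives have a fitted effect of over 35% in size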
# RECQ1 inh: qHTS Assay for Inhibitors of RecQ-Like Dna Helicase 1 (RECQ1); ATP-dependent DNA helicase Q1 (Homo sapiens), P46063; AID 2549, 2010; Potency, µM (titrated, usually from 57.3 µM), for the others: at the highest dose activity, negative = inhibition, hits mostly inhibitors; hit rate 0.54% among 240,000; RECQ1 DNA unwinding, red fluorescence kinetic read;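 further: plate controls were vehicle for no effect and no enzyme for full effect; nearly all actives have a fitted effect of over 30% in size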
#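 RECQ1T1 50 nM; forked duplex (20 bp + 30-nt ss tails) 200 nM, ATP 2 mM final; pH 8.0, 2 mM MgCl2, 2.5 ug/ml poly(dI-dC); 15 min compound preincubation; discontinuous kinetic read over 2 h at RT.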
# APE1 inh: qHTS Assay for Inhibitors of the Human Apurinic/apyrimidinic Endonuclease 1 (APE1); recombinant APE1, TAMRA/BHQ-2 abasic DNA cleavage fluorescence; AID 2517, 2012; hit rate 0.35% among 350,000; Potency, µM (top dose mostly 65.8 µM), inactives show top-dose activity change, negative = inhibition, most hits filed as inhibitors; DNA repair nuclease/redox regulator APEX1 (Homo sapiens), P27695;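 further: plate controls were vehicle for no effect and reference inhibitor for full effect; nearly all actives have a fitted effect of over 55% in size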
#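 Activity was derived from the fluorescence gain between first and third kinetic reads (60 s intervals, ex 525/em 598 nm) after 50 nM THF-abasic TAMRA/BHQ-2 duplex was added to 0.75 nM APE1 preincubated 15 min with compound.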
# L3MBTL1 inh-2: qHTS Assay for the Inhibitors of L3MBTL1: Hit Validation | Potency, µM, actives largely listed as inhibitors | hit rate 91% among 500 | AID 540279, 2011 | L3MBTL1 methyl-lysine binding inhibition, biochemical qHTS | shares compounds with L3MBTL1 inh-1; further: nearly all actives have a fitted effect of over 70% in size
# AlphaScreen ctr2: qHTS Assay for the Inhibitors of L3MBTL1: Hit Validationin AlphaScreen Counterscreen. 500 tested, under 10 active. Potency, µM (titrated, usually from 57.1 µM), without a hit: at the highest dose activity change, negative = inhibition, usual class: inhibitors. AID 602224, 2012. AlphaScreen counterscreen, signal inhibition. shares compounds with L3MBTL1 inh-1; further: 0% is about no effect
# * marks the source's active call; other numbers are inactive results; i = inactive; ? = inconclusive; . = no result given; [ ] = remark or other dose. The list is not random: actives were taken first. Their share in the collection is about 1%. The call rests on the fitted dose curve; in most records, active means well fitted curve in the direction sought with a large enough effect; inconclusive means small, poorly fitted or top-dose-only effect, or another doubt; inactive means no such curve, though single readings can be large; an effect the other way counts as inactive or inconclusive. Potency means the concentration at half of the fitted maximal effect.
SMILES,FEN1 inh,WRN inhibitor,L3MBTL1 inh-1,BLM helicase inh,RECQ1 inh,APE1 inh,L3MBTL1 inh-2,AlphaScreen ctr2
O=C(Nc1cccc([N+](=O)[O-])c1)c1cccc(C(=O)Nc2cccc([N+](=O)[O-])c2)c1,-20%,3%,-3%,?,-4%,?,.,.
COc1cnc(-c2ccccn2)[nH]c1=O,-2%,0%,10µM*,1%,i,4%,21*,13%
O=C1CC(c2ccco2)CC(O)=C1C=Nc1cc(Cl)ccc1Cl (stereo not given),-13%,?,35µM*,-18%,7%,?,24*,-1%
CCCc1nc2sc3c(SCC(=O)NCc4ccco4)ncnc3c2c2c1CCC2,?,40µM*,14µM*,?,?,?,19*,3%
Cc1ccc(CN2C(=O)N/C(=C\c3cccn3-c3cccc(C(=O)O)c3)C2=O)cc1,?,32µM*,2.5µM*,-6%,-3%,16%,2.7*,-20%
O=C1N/C(=C/c2cccn2-c2ccccc2)C(=O)N1Cc1ccccc1F,-1%,?,1%,-5%,3%,1%,.,.
COc1cccc(CNc2nc(NC(C)C)nc3ccsc23)c1,.,-6%,.,.,.,.,.,.
CCOc1ccc(-c2csc(NC(=O)c3ccc(S(=O)(=O)N4CCc5ccccc5C4)cc3)n2)cc1,10%,13%,3%,1%,0%,-6%,.,.
NC(=O)C1CCN(c2nc(-c3ccc([N+](=O)[O-])cc3)cs2)CC1,.,.,.,.,.,38%,.,.
CCOC(=O)C1CCN(C(c2cccc(F)c2)c2c(O)cc(C)n(CCOC)c2=O)CC1 (stereo not given),8%,.,.,2%,.,.,.,.
Cc1cc(C(=O)OCC(=O)NC2CCS(=O)(=O)C2)c2ccccc2n1 (stereo not given),4%,5%,8%,1%,4%,3%,.,.
O=C(COC(=O)C1CCN(S(=O)(=O)c2cccs2)CC1)c1cc2ccccc2o1,-3%,-18%,32µM*,-17%,-14%,-5%,?,-1%
COc1ccc2c(/C=C/c3cc[n+](C)cc3)c[nH]c2c1,-25%,-12%,.,0%,.,-13%,.,.
COc1ccc(Cl)cc1NC(=O)COC(=O)c1cc(NS(=O)(=O)c2cccs2)ccc1O,-30%,-24%,40µM*,-11%,0%,15%,?,6%
Oc1ccccc1N=Cc1c(O)ccc2ccccc12,-5%,-10%,28µM*,-6%,-4%,11%,6*,12%
COc1ccc2c(CC(=O)NCc3ccc4c(c3)OCO4)coc2c1,1%,?,25µM*,-7%,-23%,-7%,27*,0%
COc1ccc(C)cc1NC(=O)COC(=O)c1c(-c2ccccc2)noc1C,.,0%,.,.,.,.,.,.
Cc1ccc(NC(=O)CN2C(=O)N/C(=C/c3cc(C)n(-c4cccc(C(=O)O)c4)c3C)C2=O)cc1,-3%,?,25µM*,-6%,?,11µM*,17*,-13%
O=C1c2cc(CO)cc(O)c2C(=O)c2c(O[C@@H]3OC(CO)[C@@H](O)[C@@H](O)[C@@H]3O)cccc21 (stereo not given in full),?,-11%,.,.,.,.,.,.
